Measured values reported in the supplement of paper PMC6555819.

test system: RARg:RXRa (NR concentration 270 nM, RXRa partner concentration 90 nM); experiment: PBM binding z-score (relative to random genomic background probes); higher = stronger binding; sequences stand for … in GC…GCGATTGACAGCGTAGAATGAAGG
Procedure, shortened: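 Binding z-scores take random background probes as their reference. They come from custom Agilent 4×180K protein-binding microarrays incubated 1 h with ligand-free nuclear receptor dimers, with antibodies against each partner (one per run) detecting binding. Scanned fluorescence was regression-normalized.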

Row | Sequence | PBM binding z-score
1 | CAAGCTAGGTCAAGAGGTCAAAGTCCGCTTCCCG | 8.34
2 | TTACCAAGGTGAAAGGTCGTTGAGGCACGCCTTG | 4.52
3 | CCTGCTAGGTCTATGGTCAGCTAAAGCAGCTCGC | -0.335
4 | AGTCATAGTTCACTAGGTAACGTAAGATTCAGCT | 2.32
5 | ACTAGTTGGTAAGCTGAGGTCACACACAATTCGG | 3.45
6 | GCTGCTAGGTCAGGTTGGTCGGCTAACGGGTACG | 2.38
7 | CCTACTGGGCCAAGGTCTTTGATCAGTCAAAGCA | -0.131
8 | ATATGAAGGTTATCGGGTCATTCAGTTTGCGCAT | 4
9 | GCTGCTAGGTCAGGTTGGTCTGCTAACGGGTACG | 2.46
10 | CTCGAAAGGTCGGTTGAGGTGAGTAAACGGATAA | 2.86
11 | CGTCGGAGGACAGAAGGTCAGAGCTGTCCGCTTT | 3.56
12 | AGTCAAAGTTCACGAGGTAACGTAAGATTCAGCT | 6.34
13 | ATATGTAGCTTAAGGGTCATTCAGGTTGGTTCGC | 3.62
14 | CCGACTGGGCCATTCAGAGGTCATTGATCATATG | 4.49
15 | ATCTCTAGGTAAAGTTCAGCGAAAGATCGATAGA | 2.55
16 | CGTCCAAGGTCAGCAGGTCACTGAAAGCGACGTG | 7.24
17 | TAGCCTAGGTCAGATCGGGGCAGTATACGCTATA | 2.87
18 | CGTCCAAGGTCAACAGGTCAGTGAAAGCGACGTG | 7.26
19 | CGTCAAAGTTCAACTAAGTTAACGTAAAGCACGC | 5.7
20 | TCTAGGAGGACACGAAGGTCAGAGCTTTCCAGAG | 3.15
21 | AGTCAAAGTTCACGACGAGGTAACGTAAAGCACG | 6.88
22 | CAAACTAGGTCACGAAAGGTCAACGTCGAATGAC | 8.06
